Experimental data reported in the supplement of paper PMC11172423.
A number with no mark means an inactive call.

Test system: Falciformispora senegalensis CBS197.79
Assay: growth relative to untreated control; higher = less inhibition, active = 20 or less
Method in brief: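 Hyphal fragments of M. mycetomatis MM55 or F. senegalensis CBS197.79 were suspended in colourless RPMI 1640 with L-glutamine and MOPS at 68–72% transmission at 660 nm. They were exposed in 96-well plates to compound at 100 or 25 µM for 7 days at 37 °C. Viability was read with MTS (2 h, 490 nm) or resazurin (600 nm). Growth is metabolic activity relative to the untreated growth control, both corrected with a medium-plus-dye blank.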

SMILES	growth (25 µM)	growth (100 µM)
Clc1ccc(Nc2nc3cnc(NC4CC4)nc3n2C2CCNCC2)cc1Cl	76.9%	91.4%
C[C@H](NC(=O)c1cc2ccc(F)cc2[nH]1)c1ccccc1	91.5%	101%
O=C(Nc1ncccc1O)c1ccc(N2CCOCC2)nc1	90%	81.4%
COC(=O)N[C@H](C(=O)N1CCC[C@H]1c1ncc(-c2ccc(-c3ccc(-c4cnc([C@@H]5CCCN5C(=O)[C@@H](NC(=O)OC)C(C)C)[nH]4)cc3)cc2)[nH]1)C(C)C	114%	99.8%
O=C(NCCN1CCCCC1)c1cncc(-c2ccc(Cl)c(Cl)c2)c1	95.7%	30.1%
COc1ccc(CCN(C)CCCC(C#N)(c2ccc(OC)c(OC)c2)C(C)C)cc1OC (configuration not stated)	110%	98.5%
C[C@@H](C1CCCCC1)n1c(-c2cc3c(cc2Br)OCO3)nc2cc(C(=O)Nc3ccc(C#N)cc3)ccc21	106%	102%
CN(C)CCCN1c2ccccc2CCc2ccc(Cl)cc21	51.5%	12.5% (active)
C[C@H](/N=C(\N)c1cc2c(F)cc(F)cc2[nH]1)c1ccccc1	98.5%	15.3% (active)
C[C@@H]1CCCN1CCc1cc2cc(-c3ccc(C#N)cc3)ccc2o1	98.4%	17.8% (active)
CCS(=O)(=O)N1CC(CC#N)(n2cc(-c3ncnc4[nH]ccc34)cn2)C1	102%	104%
c1ccc(CCc2nc3cccnc3n2C2CCN(C3CCN(Cc4ccccc4)CC3)CC2)cc1	86.3%	49.8%
N=C(N)Nc1ccc(C(=O)Oc2ccc3cc(C(=N)N)ccc3c2)cc1	107%	66.5%
Cc1ccc(C)c2sc(N(CCCn3ccnc3)C(=O)c3ccco3)nc12	38.5%	30%
COc1ccc2nc3cc(Cl)ccc3c(Nc3cc(CN4CCCC4)c(O)c(CN4CCCC4)c3)c2n1	107%	15% (active)
Cc1ccc(-c2noc(-c3ccccc3)n2)cc1	90.2%	86.5%

SMILES	growth (25 µM)	growth (100 µM)
CC(C)CC(NCCc1ccccc1O)c1ccccn1 (configuration not stated)	99.8%	78.8%
O=C(NCCCNc1nc(Nc2ccc(N3CCOCC3)cc2)ncc1C1CC1)C1CCC1	93.4%	95%
Cc1cnc2nc(NC3COc4ccc(F)cc43)nc(NC3CCC4(CCCC4)CC3)c2c1 (configuration not stated)	85.8%	95%
CN(c1ncc2nc(Nc3cc(Cl)cc(C(F)(F)F)c3)n(C3CCNCC3)c2n1)C1CC1	90.9%	12.3% (active)
c1cc(N2CCC(CN3CCOCC3)CC2)c2sccc2n1	79%	32.1%
CCC(C)n1ncn(-c2ccc(N3CCN(c4ccc(OCC5COC(Cn6cncn6)(c6ccc(Cl)cc6Cl)O5)cc4)CC3)cc2)c1=O (configuration not stated)	37.2%	81.1%
CN(C)CCNC(=O)c1ccc(Nc2nccc(-c3ccc(Cl)c(Cl)c3)n2)cc1	24.5%	43.3%
NC(=O)c1nc(F)cnc1O	114%	102%
COc1cc2c3cc1Oc1c(OC)c(OC)cc4c1[C@@H](Cc1ccc(O)c(c1)Oc1ccc(cc1)C[C@@H]3N(C)CC2)N(C)CC4	99.1%	12.6% (active)
CN1CCC[C@@H]1CCO[C@](C)(c1ccccc1)c1ccc(Cl)cc1	17.9% (active)	13.7% (active)
Cc1nc(NC2(c3ccc(C#N)cc3)CC2)nc(NCC2COC2)c1C	97.1%	96.2%
CCN(CC)Cc1cc(Nc2ccnc3cc(Cl)ccc23)ccc1O	89.8%	88.3%
COc1cc(N2CCN(C)CC2)ccc1Nc1nccc(-c2cn(C)c3cnccc23)n1	69.1%	75.1%
COc1ccc(CCN(Cc2cccs2)C(=O)c2cc3sccc3n2C)cc1OC	97.9%	113%
COc1ccc(-n2nc(C)c3c2NC(=O)CC3c2ccccc2OCc2ccc(F)cc2)cc1 (configuration not stated)	82.5%	77.9%
